KB-3-1 cytotox: kills parental KB-3-1 adenocarcinoma cells | KB-3-1 viability, CellTiter-Glo ATP luminescence, 72 h | Potency, µM (top dose mostly 46.1 µM), usual class: cytotoxic | 400,000 compounds, 1.4% hits | AID 1347075; further: nearly all actives have a fitted effect of over 60% in size
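KB-3-1 cells, DMEM (no phenol red) + 10% FBS; compound by pin transfer, 72 h, 37 °C. Readout: CellTiter-Glo luminescence after 10 min. Data normalized, curve-fitted.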
HT1080 IDH1KD tx: kills HT-1080 cells with IDH1 knockdown | Potency, µM (highest dose often 46.1 µM), inactives show top-dose activity, negative = toxicity, most hits filed as cytotoxic | 360,000 compounds, 2% hits | HT-1080 IDH1 knockdown viability, ATP luminescence, 48 h;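 further: 0% = DMSO wells and -100% = cell-free medium wells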
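IDH1KD HT-1080 cells, 750/well, RPMI + 5% FBS; compound pinned after 2 h settling; 48 h, 37 °C; CellTiter-Glo luminescence; % activity normalised to DMSO and no-cell wells; curves fitted, classed by r2 and efficacy.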
KB-V1 MDR tox: KB-V1 MDR subline cytotoxicity; Potency, µM (doses to about 46.1 µM), hits mostly cytotoxic; KB-V1 MDR cells viability, CellTiter-Glo, 72 h; 400,000 compounds, 3.4% hits; further: nearly all actives have a fitted effect of over 60% in size
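Cells of the MDR subline KB-V1 are plated, dosed with compound at multiple concentrations, and incubated 72 h at 37 degrees C; CellTiter-Glo is then added and luminescence read after 10 min.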
HT1080NT lethal: kills 2HG-producing HT-1080-NT fibrosarcoma cells; HT-1080-NT fibrosarcoma viability, CellTiter-Glo ATP luminescence, 48 h; Potency, µM (series often up to 46.1 µM), inactives show at the top dose activity, negative = less viability, most hits filed as cytotoxic; 360,000 compounds, 1.6% hits; AID 686970;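 further: NT is the 2HG producing partner of a matched IDH1 knockdown line; 0% = DMSO-treated cells and -100% = media-only wells without cells; nearly all actives have a fitted effect of over 55% in size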
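Compounds were tested in concentration-response format on HT-1080-NT cells for 48 hours at 37 degrees C. Cell viability came from CellTiter-Glo luminescence; curves were classified by r2, response magnitude and activity.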
TDP1 cell CPT: growth inhibition of DT40 Tdp1-/-;hTDP1 cells with camptothecin (screen for TDP1 inhibitors); AID 686979; Potency, µM (series often up to 46.2 µM), inactives show at the highest dose activity change, negative = growth inhibition, hits mostly inhibitors; 420,000 compounds, 12% hits; chicken DT40 Tdp1-/-;hTDP1 cells + 20 nM CPT, ATP luminescence, 48 h; further: nearly all actives have a fitted effect of over 55% in size
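Chicken DT40 Tdp1-/- cells complemented with human TDP1, 400 cells/well, exposed to compounds plus 20 nM camptothecin for at least 48 h at 37 C; viability read as ATP content by CellTiter-Glo luminescence.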
TDP1 cell noCPT: qHTS for Inhibitors of human tyrosyl-DNA phosphodiesterase 1 (TDP1): qHTS in cells in absence of CPT | DT40 Tdp1-/- hTDP1 cells, no CPT, ATP luminescence, 48 h | Potency, µM (top dose mostly 46.2 µM), for inactives: top-dose activity change, negative = growth inhibition, usual class: inhibitors | 420,000 compounds, 15% hits | AID 686978, 2013; further: nearly all actives have a fitted effect of over 55% in size
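Cells were dispensed at 400 per well, compounds added by pin tool, plates incubated ≥48 hr at 37 °C, then CellTiter-Glo added for 30 min at room temperature before luminescence reading. Line: DT40 Tdp1-/- complemented with hTDP1; camptothecin omitted.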
* hit, by the source's call. Only some compounds are listed: those with a hit (about 19% of all), similar ones and a draw of the others. The call rests on the fitted dose curve; in most records, active means well fitted curve in the direction sought with a large enough effect; inconclusive means small, poorly fitted or top-dose-only effect, or another doubt; inactive means no such curve, though single readings can be large; an effect the other way counts as inactive or inconclusive. Unless noted, on the % scale 0 is the no-effect control and ±100 the full control effect; potency means the concentration at half of the fitted maximal effect.

How did Cc1nnc(NC(=O)CN2CCN(Cc3ccc(F)cc3Cl)CC2)s1 do in these assays?
KB-3-1 cytotox: inactive; HT1080 IDH1KD tx: -2.2%; KB-V1 MDR tox: inactive; HT1080NT lethal: -5.6%; TDP1 cell CPT: -21.6%; TDP1 cell noCPT: -1.1%

What do the screens show for `COc1ccc2[nH]cc(CCNC(=O)CC[C@H]3O[C@@H](n4cc(C)c(=O)[nH]c4=O)C[C@@H]3O)c2c1`?
KB-3-1 cytotox: inactive; HT1080 IDH1KD tx: 4.2%; KB-V1 MDR tox: inactive; HT1080NT lethal: 11.0%; TDP1 cell CPT: -1.6%; TDP1 cell noCPT: -3.3%

How did Cc1ccccc1CC1(C)C(=O)Nc2ccc(S(=O)(=O)NC3CCCCC3)cc21 (configuration not stated) do in these assays?
KB-3-1 cytotox: inactive; HT1080 IDH1KD tx: -0.3%; KB-V1 MDR tox: inactive; HT1080NT lethal: 0.9%; TDP1 cell CPT: inconclusive; TDP1 cell noCPT: 20.6µM*

What do the screens show for `COc1ccc(-c2noc(-c3ccccc3C(=O)N3CCOCC3)n2)cc1`?
KB-3-1 cytotox: inactive; HT1080 IDH1KD tx: 3.5%; KB-V1 MDR tox: 9.2µM*; HT1080NT lethal: 2.1%; TDP1 cell CPT: inconclusive; TDP1 cell noCPT: inconclusive

What do the screens show for `CCCCCOP(=O)(OCCCCC)C1(NS(=O)(=O)c2ccccc2)C=CC(=O)c2ccccc21` (configuration not stated)?
KB-3-1 cytotox: inactive; HT1080 IDH1KD tx: inconclusive; KB-V1 MDR tox: inactive; HT1080NT lethal: inconclusive; TDP1 cell CPT: inconclusive; TDP1 cell noCPT: inconclusive

Results for CCCC(C)c1nc(C(N)=O)c2[nH]c(=O)n(-c3ccc(OC)c(OC)c3)c2n1 (configuration not stated) ?
KB-3-1 cytotox: inactive; HT1080 IDH1KD tx: -3.0%; KB-V1 MDR tox: 5.8µM*; HT1080NT lethal: 11.9%; TDP1 cell CPT: -28.2%; TDP1 cell noCPT: 0.0%

What do the screens show for `COc1ccc(Cl)cc1NS(=O)(=O)c1cccc(C(=O)NCCCN2CCCC2=O)c1`?
HT1080 IDH1KD tx: -8.3%; HT1080NT lethal: -4.9%; TDP1 cell CPT: inconclusive; TDP1 cell noCPT: -12.1%

Results for CCOC(=O)c1c(NC(=O)COc2ccc(OC)cc2)sc(C(=O)N(CC)CC)c1C ?
TDP1 cell CPT: inconclusive; TDP1 cell noCPT: 7.31µM*

What do the screens show for `CCN(CC)CCNC(=O)c1cc2c(=O)n(C)c3cc(Cl)ccc3c2s1`?
KB-3-1 cytotox: inactive; KB-V1 MDR tox: inconclusive; TDP1 cell CPT: inconclusive; TDP1 cell noCPT: 20.6µM*

Results for CCc1nc2ccc(C(=O)Nc3cc(-c4ccccc4)ccc3OC)cn2c1N(CC)CCN(C)C ?
KB-3-1 cytotox: inconclusive; HT1080 IDH1KD tx: 13µM*; KB-V1 MDR tox: inconclusive; HT1080NT lethal: 18.4µM*; TDP1 cell CPT: 16.4µM*; TDP1 cell noCPT: 18.4µM*

Results for CN(C#N)c1nc(N2CCOCC2)nc(N2CCOCC2)n1 ?
KB-3-1 cytotox: inactive; HT1080 IDH1KD tx: 6.9%; KB-V1 MDR tox: inactive; HT1080NT lethal: 10.4%; TDP1 cell CPT: inconclusive; TDP1 cell noCPT: inconclusive

Results for Clc1ccc(OCc2nc3ccccc3[nH]2)cc1 ?
KB-3-1 cytotox: inactive; HT1080 IDH1KD tx: -22.1%; KB-V1 MDR tox: inactive; HT1080NT lethal: -2.4%; TDP1 cell CPT: 3.7%; TDP1 cell noCPT: inconclusive

How did CCNC(=O)C1(C)CCCN1Cc1cccc(C(F)(F)F)c1 (configuration not stated) do in these assays?
KB-3-1 cytotox: inactive; HT1080 IDH1KD tx: 4.7%; KB-V1 MDR tox: inactive; HT1080NT lethal: 12.0%; TDP1 cell CPT: 18.4µM*; TDP1 cell noCPT: 18.4µM*

Results for OCCC1CN(Cc2cccn2-c2cccnc2)CCN1C1CCCCC1 (configuration not stated) ?
KB-3-1 cytotox: inactive; HT1080 IDH1KD tx: 2.0%; KB-V1 MDR tox: inactive; HT1080NT lethal: 6.4%; TDP1 cell CPT: 4.5%; TDP1 cell noCPT: -1.1%

What do the screens show for `CN1/C(=C/C(=O)COC(=O)C2COc3ccccc3O2)C(C)(C)c2ccccc21` (configuration not stated)?
KB-3-1 cytotox: inactive; HT1080 IDH1KD tx: -5.2%; KB-V1 MDR tox: inactive; HT1080NT lethal: -6.9%; TDP1 cell CPT: 25.9µM*; TDP1 cell noCPT: 20.6µM*

How did CC(Cl)C(=O)N1c2ccccc2CCc2ccccc21 (configuration not stated) do in these assays?
KB-3-1 cytotox: inactive; HT1080 IDH1KD tx: 0.6%; KB-V1 MDR tox: inactive; HT1080NT lethal: 2.2%; TDP1 cell CPT: inconclusive; TDP1 cell noCPT: 13µM*

How did COc1cc(NC(=O)c2cc(-c3cccnc3)nc3ccc(Br)cc23)cc(OC)c1 do in these assays?
KB-3-1 cytotox: inconclusive; HT1080 IDH1KD tx: 1.6%; KB-V1 MDR tox: inactive; HT1080NT lethal: 3.1%; TDP1 cell CPT: inconclusive; TDP1 cell noCPT: 20.6µM*

Results for O=C(NCCn1cc(SCc2ccccc2F)c2ccccc21)c1cccs1 ?
KB-3-1 cytotox: inconclusive; KB-V1 MDR tox: inactive; TDP1 cell CPT: inconclusive; TDP1 cell noCPT: 20.6µM*

What do the screens show for `COc1ccc(NC(=O)c2ccc3c(c2)CCN3S(=O)(=O)c2ccccc2)cc1`?
KB-3-1 cytotox: inconclusive; HT1080 IDH1KD tx: -11.1%; KB-V1 MDR tox: inactive; HT1080NT lethal: -19.3%; TDP1 cell CPT: inconclusive; TDP1 cell noCPT: inconclusive

How did CC(C)C(=O)NNC(=O)c1ccccn1 do in these assays?
KB-3-1 cytotox: inactive; HT1080 IDH1KD tx: -3.7%; KB-V1 MDR tox: inconclusive; HT1080NT lethal: 1.8%; TDP1 cell CPT: inconclusive; TDP1 cell noCPT: inconclusive

How did c1cnn(-c2nc(N3CCOCC3)nc(N3CCOCC3)n2)c1 do in these assays?
KB-3-1 cytotox: inconclusive; HT1080 IDH1KD tx: -28.0%; KB-V1 MDR tox: inconclusive; HT1080NT lethal: -19.0%; TDP1 cell CPT: 6.51µM*; TDP1 cell noCPT: 5.8µM*

Results for CC(=O)NCCC(=O)N1CCc2c([nH]c3ccccc23)C1c1cccc(Cl)c1 (configuration not stated) ?
KB-3-1 cytotox: inactive; HT1080 IDH1KD tx: -26.8%; KB-V1 MDR tox: inactive; HT1080NT lethal: inconclusive; TDP1 cell CPT: inconclusive; TDP1 cell noCPT: 14.6µM*

What do the screens show for `CCC(c1nnnn1-c1ccc2c(c1)OCCO2)N1CCN(Cc2c(F)cccc2Cl)CC1` (configuration not stated)?
KB-3-1 cytotox: inconclusive; HT1080 IDH1KD tx: -15.9%; KB-V1 MDR tox: inconclusive; HT1080NT lethal: -2.9%; TDP1 cell CPT: inconclusive; TDP1 cell noCPT: 23.1µM*
